In PubChem BioAssay:
Activity calls are given as the source filed them.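 How the source made its calls, unless noted: active means fluorescence slope higher than the sample average by over 3 SD (cut at about -0.22 in these data, passing the limit was not always enough); inactive means the rest.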

Legend:
[1] = inhibitors of TNFa-induced NFkB p65 translocation, primary screen, imaging, HUVEC, MLSMR starter and 10KST1 sets (AID 438;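 active means inhibition above 20% together with a positive visual image hit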;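 further: compound added about 3h40 before a 20 min TNFalpha stimulation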;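 on inhibition: signal is the nuclear over cytoplasmic p65 intensity ratio per well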); details: HUVEC TNFa-induced p65 nuclear translocation; cell count: measured here: nuclei count (cytotoxicity indicator), at 2.08 µM; inhibition: at 2 µM, stronger effect = higher value, 0% TNFa-plus-vehicle, 100% no-TNFa wells
[2] = reduction of polyQ htt aggregates in cells – imaging, exon1htt(103Q)mCFP cells, high-content imaging, primary screen (AID 483;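 active means visual image review flags a hit and inhibition of aggregation exceeds 20%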;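 further: compound exposure lasted 3 days before fixation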;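 on nuclei count: percent of the per-plate median nuclei count of sample wells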); details: exon1htt(103Q)mCFP cell line, aggregate imaging, at 2 µM; inhibition of aggregation: stronger effect = higher value; nuclei count: measured here: cell count, toxicity
[3] = endothelial E-selectin expression blockers – imaging, HUVEC, immunofluorescence, MLSMR starter and 10KST1 sets, primary screen (AID 487;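 active means visually confirmed hit in the image check and inhibition above 20%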;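 on inhibition: signal is fraction of cell area covered by stained E-selectin grains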;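 on nuclei count: 100% = median nuclei count of all wells on the same plate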); details: HUVEC TNFalpha-induced E-selectin immunofluorescence imaging, at 2 µM; inhibition: stronger effect = higher value; nuclei count: measured here: cell number, toxicity
[4] = biological target: Voltage-gated potassium channel subunit beta-2 (Rattus norvegicus) (UniProt P62483); assay: inhibitors of rat Kvbeta2 reductase activity – biochemical, NADPH fluorescence, primary screen (AID 622); details: recombinant KvBeta, 4-cyanobenzaldehyde reduction, at 10 µM, stronger effect = higher value;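 further: slope of raw intensity against log time taken from 70 to 1610 s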
[5] = biological target: Voltage-gated potassium channel subunit beta-2 (Rattus norvegicus) (UniProt P62483); assay: enhancers of rat Kvbeta2 NADPH turnover – biochemical, NADPH fluorescence, primary screen (AID 623;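 active means NADPH fluorescence slope more negative than the mean of all samples by about 3 SD, 99.7% confidence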;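 further: fluorescence intensity change per second fitted from 20 to 320 s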); details: Recombinant KvBeta, NADPH fluorescence decrease slope, 10 min; at 10 µM; stronger effect = lower value
[6] = biological target: Alpha-2C adrenergic receptor (Homo sapiens) (UniProt P18825); assay: compounds altering alpha2C-coupled GIRK flux – cell-based, HEK293 alpha2C/GIRK1/2, thallium flux, primary screen (AID 624;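 active means fluorescence slope after compound addition differing from the mean of all screened samples at 99.7% confidence, in either direction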;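 further: slope of fluorescence ratio to pre-addition baseline per second over 15 to 24 s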); details: thallium flux BTC fluorescence, at 10 µM, actives lie on both sides
[7] = blockers of RIG-like receptor reporter activation – cell-based, Sendai virus stimulus, luciferase, 10K MLSCN set, TLR/RLR signaling modifier project, primary screen (AID 602276;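 active means inhibition at or above 50% at 10 µM; inactive means inhibition below 50%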;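 further: firefly luciferase from ISG56 promoter only with Renilla not read in this screen; 0% = Sendai virus plus DMSO and 100% = medium plus DMSO without virus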); details: HEK293 RL24 IRF3 luciferase reporter, at 10 µM, stronger effect = higher value
[8] = TLR3 IRF3 reporter activation blockers – cell-based, poly I:C stimulus, luciferase, 10K MLSCN set, primary screen (AID 602277;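 active means inhibition of the reporter signal at or above 50%; inactive means inhibition below 50%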); details: HEK293-TLR3 RL24 IRF3 luciferase reporter, at 10 µM, stronger effect = higher value

Chain of Alpha-2C adrenergic receptor (Homo sapiens) (P18825 whole entry, looked up): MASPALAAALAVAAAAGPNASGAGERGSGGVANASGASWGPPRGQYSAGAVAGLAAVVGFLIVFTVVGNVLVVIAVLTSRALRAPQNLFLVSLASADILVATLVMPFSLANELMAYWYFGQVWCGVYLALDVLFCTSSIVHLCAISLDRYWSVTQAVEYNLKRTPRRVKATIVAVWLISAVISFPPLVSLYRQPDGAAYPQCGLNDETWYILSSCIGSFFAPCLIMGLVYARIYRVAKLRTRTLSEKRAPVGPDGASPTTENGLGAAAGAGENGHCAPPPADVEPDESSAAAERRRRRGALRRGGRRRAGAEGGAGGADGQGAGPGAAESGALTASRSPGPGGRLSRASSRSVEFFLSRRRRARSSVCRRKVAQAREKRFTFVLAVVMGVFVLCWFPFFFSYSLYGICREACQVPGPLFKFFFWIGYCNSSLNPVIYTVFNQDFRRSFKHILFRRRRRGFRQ
Chain of Voltage-gated potassium channel subunit beta-2 (Rattus norvegicus) (P62483 whole entry, looked up): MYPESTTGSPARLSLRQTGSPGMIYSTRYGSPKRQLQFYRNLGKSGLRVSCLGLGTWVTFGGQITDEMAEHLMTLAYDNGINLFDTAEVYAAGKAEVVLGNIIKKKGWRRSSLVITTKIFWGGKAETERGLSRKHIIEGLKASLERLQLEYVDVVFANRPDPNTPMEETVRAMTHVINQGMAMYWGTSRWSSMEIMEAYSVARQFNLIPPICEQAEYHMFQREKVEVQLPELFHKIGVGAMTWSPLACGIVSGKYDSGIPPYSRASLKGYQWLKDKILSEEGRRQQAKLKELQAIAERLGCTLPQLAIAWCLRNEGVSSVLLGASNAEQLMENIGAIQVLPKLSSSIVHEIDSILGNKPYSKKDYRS

| Structure (SMILES) | cell count [1] | inhibition [1] | inhibition of aggregation [2] | nuclei count [2] | inhibition [3] | nuclei count [3] | fluorescence slope [4] | NADPH fluorescence slope [5] | slope [6] | inhibition [7] | inhibition [8] |
| --- | --- | --- | --- | --- | --- | --- | --- | --- | --- | --- | --- |
| CCOc1ccccc1-n1c(SCC(=O)NC(C)CC)nnc1-c1ccoc1C (centres undefined) | 608 | -2.4% (inactive) | -1.9% (inactive) | 105% | -47.9% (inactive) | 121% | -0.439 (inactive) | -3.6e-05 (inactive) | 0.00423 (inactive) | 18.6% (inactive) | 17.4% (inactive) |
| Cc1ccc(-n2ncc(C(=O)N3CCc4ccccc4C3)c2NC(=O)c2ccco2)cc1C | 425 | 10.2% (inactive) | -0.3% (inactive) | 100% | 0.3% (inactive) | 114% | -0.415 (inactive) | -9.8e-05 (inactive) | 0.00658 (inactive) | 2.03% (inactive) | 20.1% (inactive) |
| O=C(Cn1cc2c(n1)CCCC2)NCCc1ccccc1 | 792 | -3.7% (inactive) | 0.9% (inactive) | 106% | -47.8% (inactive) | 118% | -0.428 (inactive) | -2.6e-05 (inactive) | 0.00628 (inactive) | 5.6% (inactive) | 31.9% (inactive) |
| Cc1cc(C)n(-c2nc(C)nc3sc4c(c23)CCC(C)C4)n1 (centres undefined) | 564 | -8.4% (inactive) | -2% (inactive) | 93.8% | -88% (inactive) | 121% | -0.465 (inactive) | 5.5e-06 (inactive) | 0.00248 (inactive) | -1.01% (inactive) | 32.1% (inactive) |
| O=C(CCc1nc2ccccc2[nH]1)Nc1ccc2c(c1)OCO2 | 310 | -9.6% (inactive) | 23.8% (inactive) | 111% | -68.2% (inactive) | 111% | -0.347 (inactive) | 1.4e-05 (inactive) | 0.00426 (inactive) | -10.7% (inactive) | -26.2% (inactive) |
| Cc1cccc(N2C(=O)CC(N3CCN(C(=O)c4ccccc4)CC3)C2=O)c1 (centres undefined) | 408 | 19.1% (inactive) | 1.1% (inactive) | 106% | -12.6% (inactive) | 118% | -0.412 (inactive) | -0.000104 (inactive) | 0.00671 (inactive) | 10.6% (inactive) | 16.7% (inactive) |
| COc1ccccc1C(=O)N1CCN(C(=O)COc2cccc(C)c2)CC1 | 430 | -5.5% (inactive) | 11.7% (inactive) | 94.2% | -52.5% (inactive) | 102% | -0.288 (inactive) | -5.4e-05 (inactive) | 0.00401 (inactive) | 14% (inactive) | 23.5% (inactive) |
| Cc1cccc(OCCCC(=O)O)c1 | 438 | 1.4% (inactive) | -12.7% (inactive) | 101% | -57.9% (inactive) | 116% | -0.584 (inactive) | -3.6e-05 (inactive) | 0.00464 (inactive) | -5.29% (inactive) | 8.09% (inactive) |
| CC(=O)Nc1ccc(S(=O)(=O)Nc2nc3ccccc3nc2N2CCCC2)cc1 | 369 | 3.2% (inactive) | 10.6% (inactive) | 106% | -42.3% (inactive) | 128% | -0.593 (inactive) | 2.1e-06 (inactive) | 0.00326 (inactive) | 20.8% (inactive) | 21.3% (inactive) |
| COc1ccc(OC)c(-c2nc3c(C)n[nH]c(=O)c3[nH]2)c1 | 536 | 10.3% (inactive) | 13% (inactive) | 18.1% | 9.1% (inactive) | 118% | -0.423 (inactive) | -6.2e-05 (inactive) | 0.00496 (inactive) | 8.37% (inactive) | 20.2% (inactive) |
| CC(C)N(C(=O)CSc1nnc(NC(=O)C2CCC2)s1)C(C)C | 599 | -0.6% (inactive) | -7.3% (inactive) | 86.3% | -108% (inactive) | 110% | -0.466 (inactive) | 2.4e-05 (inactive) | 0.00479 (inactive) | 17.8% (inactive) | 25.1% (inactive) |
| COc1ccc(OC)c(NC(=O)C2C3CC4OC(=O)C2C4C3)c1 (centres undefined) | 318 | -5.7% (inactive) | 6.4% (inactive) | 117% | -119% (inactive) | 114% | -0.322 (inactive) | -5.4e-05 (inactive) | 0.0056 (inactive) | 13.4% (inactive) | 18.6% (inactive) |
| CCOCCCNC(=O)C1CCCN(S(=O)(=O)CC)C1 (centres undefined) | 630 | -36% (inactive) | -6.6% (inactive) | 112% | -3.3% (inactive) | 95.1% | -0.408 (inactive) | -4e-05 (inactive) | 0.00421 (inactive) | 15.1% (inactive) | 12.2% (inactive) |
| CCOc1ccc(NC(=O)c2ccc3c(c2)N(Cc2ccc(F)cc2)C(=O)CS3=O)cc1 (centres undefined) | 659 | 0% (inactive) | -4.8% (inactive) | 105% | -25.6% (inactive) | 113% | -0.551 (inactive) | -2.5e-05 (inactive) | 0.00664 (inactive) | 5.6% (inactive) | -7.02% (inactive) |
